From PubChem BioAssay AID1778 (Sanford-Burnham Center for Chemical Genomics, 2009) come the findings set out here.

Several values for one entry are separate records, joined by “and”; a condition that tells them apart may be missing. Identical values can stand only once. The whole screen tested about 290,000 compounds, of which about 260 (0.09%) were called active. This is one part of a sample in which actives are shown more often than they occur. Measured potencies and affinities stand elsewhere. A number with no mark means an inactive call. Rule as the data show it: active = inhibition above about 50%; inactive = the rest.

Sequence of Kappa-type opioid receptor (Homo sapiens) (P41145 whole entry, looked up): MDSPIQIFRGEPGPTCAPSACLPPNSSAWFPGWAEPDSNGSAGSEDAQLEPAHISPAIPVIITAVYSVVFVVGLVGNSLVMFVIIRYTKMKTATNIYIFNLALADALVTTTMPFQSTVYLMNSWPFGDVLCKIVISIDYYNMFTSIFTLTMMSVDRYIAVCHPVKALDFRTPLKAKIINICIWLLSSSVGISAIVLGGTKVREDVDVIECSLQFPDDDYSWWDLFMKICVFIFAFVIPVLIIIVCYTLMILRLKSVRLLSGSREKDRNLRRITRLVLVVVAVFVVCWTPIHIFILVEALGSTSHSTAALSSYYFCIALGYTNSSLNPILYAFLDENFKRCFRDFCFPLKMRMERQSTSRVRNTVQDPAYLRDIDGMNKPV

This experiment concerns the target Kappa-type opioid receptor (Homo sapiens) (UniProt P41145). Briefly: KOR antagonists, beta-arrestin recruitment, cell-based, luminescence, uHTS (AID 1778). The settings on record: antagonist mode, hits give high values; at 10 µM unless noted. For orientation: Recruitment of arrestin is a read-out of receptor activation apart from second messengers.
The inhibition is the drop in the measured response relative to a control, in per cent. As for `CC(C)CNC(=S)N(CCCN(C)C)Cc1cc2cc3c(cc2[nH]c1=O)OCCO3`, the inhibition was -1.3% [at 20 µM].

For `O=C(CNC(=O)c1ccco1)OCC(=O)c1ccc(Br)cc1`, the inhibition was -35%.

Turning to `O=C(O)/C=C/c1cccnc1`, the inhibition is 17.9%.

As to `CCOc1ncccc1C(=O)NCCc1ccc(S(N)(=O)=O)cc1`, the inhibition is -2.5%.

Regarding `C/C(=N\NC(=O)c1ccccn1)C12CC3CC(CC(C3)C1)C2`, the inhibition is -17.6%.

Consider `CN(C)c1ccc(P(=O)(Nc2cccc(C(F)(F)F)c2)N2CCOCC2)c(NC(=O)c2cccs2)c1` (stereo not given), for which the inhibition is 41.3%.

Turning to `CCOC(=O)N1CCN(C(=O)Nc2sc3nc4n(c(=O)c3c2C)CCC(C)CC4)CC1` (stereo not given), the inhibition was -7.4%.

As for `c1cnc2c(c1)ccc1cccnc12`, the inhibition is -30.1% and 19.4%.

With `Cc1ccc(NC(=O)C2CCN(S(=O)(=O)c3ccc4c(c3)NC(=O)C(C)S4)CC2)c(C)c1` (stereo not given), the inhibition is 11.1%.

Regarding `O=C(NC(=S)N1CCN(c2ccc(C(F)(F)F)cc2[N+](=O)[O-])CC1)c1cccs1`, the inhibition was 6.2%.

Regarding `COc1ccc(CNC(=O)C2CCC(CNS(=O)(=O)c3ccc(C)cc3)CC2)cc1` (stereo not given), the inhibition is 5.5%.

`N#C/C(=C\c1ccco1)C(=O)NCc1ccccc1`: the inhibition was 7.2%.

In the case of `CCCNS(=O)(=O)c1ccc(OCC(=O)N2CCCC2)cc1`, the inhibition is -18.5% [at 20 µM].

For `O=C1/C(=C/c2cccnc2)SC(=S)N1c1ccc(O)cc1`, the inhibition is 30.3%.

Take `N=C1/C(=C\c2ccc(-c3cccc(Cl)c3)o2)C(=O)N=C2SC=C(c3ccccc3)N12`: the inhibition is 29.8%.

`COc1ccc(OC)c(NC(=O)c2cc3sccc3n2C)c1`: the inhibition was 9.4%.

`O=S(=O)(Nc1cccc2ccccc12)c1cccs1`: the inhibition was 2.3%.

As for `CCC(=O)OCCNc1cc(SCCC(=O)OC)c2nonc2c1[N+](=O)[O-]`, the inhibition was 5.5%.

As to `COc1ccc(NC(=O)/C(Cl)=C(/Cl)S(=O)(=O)Cc2ccccc2)cn1`, the inhibition was 58.9%.

Take `COC(=O)c1c(NC(=O)CN2CCN(c3ncccn3)CC2)sc(C(N)=O)c1C`: the inhibition is -4.1%.

Regarding `Oc1ccc(N=Nc2c(O)ccc3ccccc23)cc1`, the inhibition was 32%.

On to `CCNCc1cc(Cl)c(OCc2ccccc2)c(OCC)c1`, for which the inhibition was 12.3%.

Consider `CCOc1ccc(NC(=O)N2CC=C(n3c(=O)[nH]c4ccccc43)CC2)cc1`, for which the inhibition is 35.6%.

Turning to `COc1ccccc1N(CC(O)COc1ccccc1)S(=O)(=O)c1ccccc1` (stereo not given), the inhibition is 25.7%.

Consider `C/C(=N\NC(=O)c1cc(-c2cccs2)nc2ccccc12)c1ccccn1`, for which the inhibition was 75.1% (active).

On to `COc1ccccc1N1CCN(Cc2cc(Br)c(O)c3ncccc23)CC1`, for which the inhibition is 63.3% (active).

For the compound `CC(C)Cc1nc2oc3c(Cl)ncnc3c2c2c1CCC2`, the inhibition was 32.2%.

For the compound `COC(=O)Cc1cc(=O)n(-c2nc3ccccc3[nH]2)[nH]1`, the inhibition is 21.2%.

`Oc1csc(Cc2nc(-c3ccc(Br)cc3)cs2)n1`: the inhibition is 8.7%.

Take `O=C(c1cc(F)ccc1F)C1CCCN(C(=O)CCCN2CCCCC2=O)C1` (stereo not given): the inhibition is 20.7%.

For `CN(C)c1cc(Nc2ccc(O)cc2)c([N+](=O)[O-])c2nonc12`, the inhibition is 40.9%.

Consider `CCn1c(SCC(=O)Nc2nc3c(s2)CCCC3)nc2c1c(=O)n(C)c(=O)n2C`, for which the inhibition is -6.8%.

`CC(=O)N(C1CC(C)C(C#N)(C#N)C1(C#N)C#N)N(C)C` (stereo not given): the inhibition was 17.9% [at 20 µM].

As to `CCOc1ccc(C(=O)Nc2ccc3c(c2)OCCO3)cc1`, the inhibition is -31.1%.

Take `N/C(=N\OC(=O)c1ccc2c(c1)OCO2)c1cccnc1`: the inhibition was -2.2% [at 20 µM].

Turning to `COC(=O)c1cccc(-n2c(=O)n(Cc3ccccc3)c(=O)c3[nH]cnc32)c1C`, the inhibition is 23.8%.

On to `Cc1cccc(CN2CCN(C(=S)Nc3ccccc3)CC2)c1`, for which the inhibition was -33.1% [at 20 µM].

For `N=C1SCC(=O)N1c1ccccc1Cl`, the inhibition is 16.3%.

Consider `Cc1cn(-c2cc(C(=O)Nc3ccc(C)c(NC(=O)N4CCNC4=O)c3)cc(C(F)(F)F)c2)cn1`, for which the inhibition is -20%.

As to `O=S(=O)(Nc1ccc(N=Nc2ccc(O)c3ccccc23)cc1)c1ccccc1`, the inhibition is -3.4%.

Consider `CCOc1ccc(NC(=O)c2ccc(NC(=S)NC3CCCCC3)cc2)cc1`, for which the inhibition was 5.4% [at 20 µM].

For the compound `Cc1cccc(CC2CC(=O)N(c3ccccc3)C2=O)c1` (stereo not given), the inhibition is -23.5%.

With `Cc1nc2c(-c3ccc(Cl)cc3)c(C)[nH]n2c(=O)c1Cc1ccccc1`, the inhibition was 51% (active).

Turning to `Cc1c(C(=O)O)[nH]c2c1C(=O)CC(c1ccc(C(C)(C)C)cc1)C2` (stereo not given), the inhibition was 14.6%.

`COc1ccc(CN(C(=O)/C=C/C(=O)c2ccc(OC)cc2O)C(C(=O)NC2CCCCC2)c2ccncc2)cc1` (stereo not given): the inhibition is 8.2%.

For the compound `O=C1COc2ccc(-c3csc(=Nc4ccc(OC(F)F)cc4)n3CC3CCCO3)cc2N1` (stereo not given), the inhibition is 14.3%.

`O=C(NCc1ccccc1Cl)c1cc(=O)[nH]c2ccccc12`: the inhibition is 4.5%.

Regarding `Cc1cccc(C)c1NC(=O)C1CCCN1S(=O)(=O)c1ccccc1` (stereo not given), the inhibition is -40.1%.

`Oc1ccc2ccccc2c1N=Nc1nccs1`: the inhibition was 109% (active).

As to `C/C(=N\NC(=O)c1ccccn1)c1ccc(Cl)cc1`, the inhibition is -13.1%.

`N#CC(C#N)=C1C=CC=CN1/C(=C\c1ccccc1)C(=O)c1cccs1`: the inhibition was -1%.

On to `O=C(O)CNc1nc(-c2ccccc2)c2cc([N+](=O)[O-])ccc2n1`, for which the inhibition is 4.1%.

Turning to `C/C(=N\Nc1ncc(Cl)cc1Cl)c1ccc(C#N)cc1`, the inhibition was -10%.

For the compound `CCCNC(=S)N1CCN(c2nc(-c3ccc(C)cc3)cs2)CC1`, the inhibition is -15.3% [at 20 µM].

For `CCOC(=O)C(=O)N1CCC(Cc2ccccc2)CC1`, the inhibition was 31.7%.

For the compound `O=C(NNC1=Nc2ccccc2SC1)c1ccc(F)cc1`, the inhibition is 30.4%.

For the compound `Cc1nnc(Sc2cc(NCCO)c([N+](=O)[O-])c3nonc23)s1`, the inhibition was 17.1%.

Consider `CC(C)(C)NC(=O)c1cc(NC(=O)c2cccs2)cc(NC(=O)c2cccs2)c1`, for which the inhibition was -34.4%.

For the compound `CCCC(=O)N(C1CC(C)C(C#N)(C#N)C1(C#N)C#N)N(C)C` (stereo not given), the inhibition is 85.4% (active).

As for `O=C1CN(C(=O)COC(=O)CCNS(=O)(=O)c2ccc(Cl)cc2)c2ccccc2N1`, the inhibition is -18.1%.
